According to PubChem BioAssay (NCATS):
Values without a mark were called inactive. Results filed as inconclusive are left out. Activity calls are given as the source filed them. Calls come from the whole dose curve; as a rule, active = well fitted curve in the direction sought with a large enough effect; inconclusive = small, poorly fitted or top-dose-only effect, or another doubt; inactive = no such curve, though single readings can be large; an effect the other way counts as inactive or inconclusive.

System: not listed separately
Assay: Dual reporter qHTS for agonist of Pregnane X Receptor (hPXR) against the NCATS DSHEA and TCM libraries: Fluorescence readout (AID 1920058); note: 0% is about no effect
Settings: PXR dual reporter cells; series mostly up to 40 µM; activation: at the top concentration
Outline: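 Viability readout (CellTiter-Fluor, 405/540 nm, 1 h) from agonist-mode PXR dual reporter in hPXR-Luc HepG2 cells. Substances ~24 h, 37 °C, 5% CO2; rifampicin reference, tetraoctyl ammonium bromide cytotoxic control.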

SMILES | activation
CC(C)=CCC[C@](C)(O[C@@H]1O[C@H](CO)[C@@H](O)[C@H](O)[C@H]1O)[C@H]1CC[C@]2(C)[C@@H]1[C@H](O)C[C@@H]1[C@@]3(C)CC[C@H](O)C(C)(C)[C@@H]3[C@@H](O[C@@H]3O[C@H](CO)[C@@H](O)[C@H](O)[C@H]3O)C[C@]12C | -25.4%
CC(=O)O[C@@H]1CC[C@@]2(C)[C@@H](CC[C@]3(C)[C@@H]2C(=O)C=C2[C@@H]4[C@@H](C)[C@H](C)CC[C@]4(C)CC[C@]23C)[C@@]1(C)C(=O)O | -28.5%
CCCCC/C=C/C/C=C/CCCCCCCC(=O)O | -1.06%
CCCCCC(=O)O | -21.5% [at 68.2 µM]
CC(C)(O)[C@@H]1CC[C@](C)([C@H]2[C@@H](O)C[C@@]3(C)[C@@H]4C[C@H](O)[C@H]5C(C)(C)[C@@H](O[C@@H]6OC[C@@H](O)[C@H](O)[C@H]6O[C@@H]6O[C@H](CO)[C@@H](O)[C@H](O)[C@H]6O)CC[C@@]56C[C@@]46CC[C@]23C)O1 | -0.496%
O=C(/C=C/c1ccc(O)c(O)c1)OC1[C@H](O)CC(O)(C(=O)O)C[C@@H]1O (stereo partly specified) | -10.6%
COc1ccccc1/C=C/C=O | -5.66% [at 68.2 µM]
CCCCCCCCCCCC(=O)O | 1.95%
C=C(C)[C@H]1CC=C(CO)CC1 | -1.84%
CCCCCCCC/C=C/CCCCCCCC(=O)O | 17%
CC1=C2[C@H]([C@@H](C)CC[C@@H]2/C=C(\C)C(=O)O)[C@@H](O)C1 | -4.71%
O=c1cc(-c2ccc(O)c(O)c2)oc2cc(O[C@@H]3O[C@@H](CO)[C@@H](O)[C@@H](O)[C@H]3O)cc(O)c12 | -61%
Cc1ccc(O)c(O)c1 | -41.4% [at 68.2 µM]
CCCCCCCCC/C=C/C(=O)CCc1ccc(O)c(OC)c1 | -15.9%
CCCCCCCC/C=C/CCCCCCCCCC(=O)O | 12.3%
CCCCCC/C=C/CCCCCCCCCC(=O)O | 4.62%

Biological target: Nuclear receptor subfamily 1 group I member 2 (Homo sapiens) (UniProt O75469)
Assay: Dual reporter qHTS for agonist of Pregnane X Receptor (hPXR) against the NCATS DSHEA and TCM libraries: Luminescence readout (AID 1920059); note: potency is the fitted concentration of half-maximal effect; for activation: 0% is about no effect
Settings: hPXR dual reporter cells, luciferase luminescence agonist; series mostly up to 40 µM; activation: at the top concentration
Outline: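 hPXR-LucHepG2 cells in phenol red-free DMEM with 5% charcoal-stripped FBS, 2000 cells/well, attached 5 h, then exposed 24 h at 37C to compounds; rifampicin as positive agonist control (2.8 nM–92 uM). Luciferase luminescence read.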

Chain of Nuclear receptor subfamily 1 group I member 2 (Homo sapiens) (O75469 whole entry, looked up): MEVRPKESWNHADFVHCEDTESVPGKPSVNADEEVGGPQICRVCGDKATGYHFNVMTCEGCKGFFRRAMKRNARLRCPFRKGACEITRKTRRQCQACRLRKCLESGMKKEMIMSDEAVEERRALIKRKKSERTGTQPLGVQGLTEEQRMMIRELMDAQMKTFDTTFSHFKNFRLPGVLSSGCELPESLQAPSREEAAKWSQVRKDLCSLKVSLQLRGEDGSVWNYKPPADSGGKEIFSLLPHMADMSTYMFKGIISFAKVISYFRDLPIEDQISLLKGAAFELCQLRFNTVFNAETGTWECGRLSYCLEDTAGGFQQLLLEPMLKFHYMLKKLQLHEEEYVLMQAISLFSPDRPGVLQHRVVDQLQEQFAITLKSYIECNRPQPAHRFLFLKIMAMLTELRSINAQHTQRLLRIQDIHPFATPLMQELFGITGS

SMILES | activation | Potency
O=C(O[C@@H]1Cc2c(O)cc(O)cc2O[C@@H]1c1ccc(O)c(O)c1)c1cc(O)c(O)c(O)c1 | -7.61% | –
C=CCc1ccc(OC)c(OC)c1 | -2.21% | –
C=C(C)C1CC=C(C)C(O)C1 (stereo unspecified) | 2% | –
CC1=C2[C@H](/C=C(\C)C(=O)O)CC[C@@H](C)[C@H]2CC1 | 15.1% | –
C=C1CC[C@H]2C[C@@H]1C2(C)C | 9.68% [at 68.2 µM] | –
C=C1C[C@@]23CC[C@H]4[C@@](C)(CCC[C@@]4(C)C(=O)O[C@@H]4O[C@H](CO)[C@@H](O)[C@H](O)[C@H]4O[C@@H]4O[C@H](CO)[C@@H](O)[C@H](O)[C@H]4O)[C@@H]2CC[C@]1(O[C@@H]1O[C@H](CO)[C@@H](O)[C@H](O)[C@H]1O[C@@H]1O[C@H](CO)[C@@H](O)[C@H](O)[C@H]1O)C3 | -2.57% | –
CC(C)=CCC[C@](C)(O[C@@H]1O[C@H](CO)[C@@H](O)[C@H](O)[C@H]1O)[C@H]1CC[C@]2(C)[C@@H]1[C@H](O)C[C@@H]1[C@@]3(C)CC[C@H](O)C(C)(C)[C@@H]3[C@@H](O[C@@H]3O[C@H](CO)[C@@H](O)[C@H](O)[C@H]3O)C[C@]12C | 1.91% | –
CC(=O)O[C@@H]1CC[C@@]2(C)[C@@H](CC[C@]3(C)[C@@H]2C(=O)C=C2[C@@H]4[C@@H](C)[C@H](C)CC[C@]4(C)CC[C@]23C)[C@@]1(C)C(=O)O | 16.9% | –
CCCCC/C=C/C/C=C/CCCCCCCC(=O)O | -1.91% | –
CCCCCC(=O)O | -9.67% [at 68.2 µM] | –
CC(C)(O)[C@@H]1CC[C@](C)([C@H]2[C@@H](O)C[C@@]3(C)[C@@H]4C[C@H](O)[C@H]5C(C)(C)[C@@H](O[C@@H]6OC[C@@H](O)[C@H](O)[C@H]6O[C@@H]6O[C@H](CO)[C@@H](O)[C@H](O)[C@H]6O)CC[C@@]56C[C@@]46CC[C@]23C)O1 | 3.36% | –
O=C(/C=C/c1ccc(O)c(O)c1)OC1[C@H](O)CC(O)(C(=O)O)C[C@@H]1O (stereo partly specified) | -2.44% | –
COc1ccccc1/C=C/C=O | -4.1% [at 68.2 µM] | –
CCCCCCCCCCCC(=O)O | 0.0509% | –
C=C(C)[C@H]1CC=C(CO)CC1 | 13.6% | –
CCCCCCCC/C=C/CCCCCCCC(=O)O | 6.42% | –
O=c1cc(-c2ccc(O)c(O)c2)oc2cc(O[C@@H]3O[C@@H](CO)[C@@H](O)[C@@H](O)[C@H]3O)cc(O)c12 | 13.2% | –
Cc1ccc(O)c(O)c1 | – | 50.1 µM (active)
CCCCCCCC/C=C/CCCCCCCCCC(=O)O | -5.1% | –
CCCCCC/C=C/CCCCCCCCCC(=O)O | 5.81% | –
